In the library only some 0.35% were active in any assay of this set; here they are far more common.
TCR act: activates T cell receptor signaling | primary human leukocytes, anti-CD3, IL-2 HTRF, 48 h | Potency, µM (top dose mostly 9.22 µM), without a hit: at the highest dose activation of IL-2 secretion, usual class: activators | 330,000 tested, under 10 active; note: % of control where 0% means no effect
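IL-2 produced over 48 hr by a-CD3 bead-stimulated primary human leukocytes exposed to compounds was detected with a homogeneous time-resolved FRET immunoassay, 665nm acceptor signal after 320nm excitation.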
MBNL1-CUG inh: MBNL1-poly(CUG) RNA binding inhibition | Q9NR56 | 280,000 compounds, 0.036% hits | TR-FRET MBNL1-His/biotin-(CUG)12 binding, 665/545 ratio | Potency, µM (titrated, usually from 57.5 µM), inactives show top-dose activity change, negative = inhibition, actives largely listed as inhibitors | AID 2675; active = well fitted inhibition curve with a large enough effect in the signal ratio, with a control signal flat, not every such curve was filed as active; inconclusive = small, poorly fitted or top-dose-only effect, or effect the other way, or a change in a side signal; inactive = no such curve, though single readings can be large or run the other way; the % refers to the signal ratio; note: potency is the fitted concentration of half-maximal effect; % is set by controls: 0 for no effect and ±100 for the full control effect
Target sequence (Q9NR56 whole entry, looked up): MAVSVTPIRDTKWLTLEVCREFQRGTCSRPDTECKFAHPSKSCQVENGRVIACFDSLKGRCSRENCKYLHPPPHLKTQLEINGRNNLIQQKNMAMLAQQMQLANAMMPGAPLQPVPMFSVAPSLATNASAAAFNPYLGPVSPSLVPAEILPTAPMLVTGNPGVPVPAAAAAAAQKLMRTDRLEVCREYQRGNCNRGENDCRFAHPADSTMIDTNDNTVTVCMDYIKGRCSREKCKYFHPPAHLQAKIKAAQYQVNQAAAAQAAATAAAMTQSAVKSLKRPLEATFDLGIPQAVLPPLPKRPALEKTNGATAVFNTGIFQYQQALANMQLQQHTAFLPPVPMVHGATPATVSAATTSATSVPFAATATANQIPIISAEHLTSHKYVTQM
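His-tagged MBNL1 binding to biotinylated (CUG)12 RNA was measured by TR-FRET using terbium anti-His antibody (0.055 ng/ul final) and streptavidin-XL665 (5 nM final). Compounds were titrated 92 nM to 58 uM; 60 min at room temperature.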
TRPV1 PAM: human TRPV1 potentiation; Q8NER1; TRPV1-expressing cells, Fluo-8 calcium influx, capsaicin EC20 potentiation; potentiation, % at 8.33 µM; 320,000 compounds, 0.02% hits; AID 540277; in the data active = potentiation above about 80%; inconclusive = between about 30% and that limit; note: 0% is about no effect
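Fluo-8 calcium influx in TRPV1-expressing cells, kinetic read (ex 480/em 520 nm). Compound added and read 3 min for agonist activity, followed by capsaicin at EC20 final and 2 min further read for enhancement.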
Luc counter: blocks Kinase-Glo luciferase, a counter-screen artifact; Q27757; Kinase-Glo luciferase, ATP luminescence, 8 min; Potency, µM (highest dose often 38.3 µM), without a hit: top-dose activity change, negative = inhibition, actives largely listed as inhibitors; 200,000 compounds, 0.28% hits; AID 1379; note: potency is the fitted concentration of half-maximal effect; % is set by controls: 0 for no effect and ±100 for the full control effect; nearly all actives have a fitted effect of over 60% in size
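Luminescence was the read-out, taken after 8-minute incubation at ambient temperature. Luciferase turned over luciferin with 10 uM ATP in imidazole pH 7.2 buffer containing KCl, MgCl2, Tween 20 and BSA.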
CBFb-RUNX1 inh: CBF-beta/RUNX1 interaction disruption | Q01196+Q13951 | AlphaScreen CBFb-His/RUNX1-biotin binding, biochemical | Potency, µM (top dose mostly 59.8 µM), inactives show at the highest dose activity, negative = inhibition, most hits filed as inhibitors | 230,000 tested, under 10 active | AID 1477; note: % of control where 0% means no effect
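Bead-based AlphaScreen assay; binding partners His-tagged CBF-beta and biotinylated RUNX1 at 30 nM each. Compound exposure 15 min after a 20-min protein preincubation; bead step 90 min; all steps at room temperature.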
TRPV1 agonist: agonists of human vanilloid receptor 1 (TRPV1) | activation, % at 8.33 µM | TRPV1-expressing cells, Fluo-8 calcium influx, agonist mode | Q8NER1 | 320,000 compounds, 0.19% hits; in the data active = activation above about 80%; inconclusive = between about 30% and that limit; note: 0% is about no effect
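TRPV1-expressing cells were cultured overnight at 35.5C and loaded with Fluo-8 calcium dye for 40 to 90 min at room temperature. After a 10 s baseline, compound was added and calcium influx was read kinetically for 3 min (ex 480/em 520 nm).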
An asterisk follows results filed as active; ? = inconclusive; nt = no result given; ! = a repeat was not active; [ ] = remark or other dose. Unless noted, calls come from the whole dose curve; as a rule, active = well fitted curve in the direction sought with a large enough effect; inconclusive = small, poorly fitted or top-dose-only effect, or another doubt; inactive = no such curve, though single readings can be large; an effect the other way counts as inactive or inconclusive.

SMILES	TCR act	MBNL1-CUG inh	TRPV1 PAM	Luc counter	CBFb-RUNX1 inh	TRPV1 agonist
CCSc1ccc(-c2nn(-c3ccccc3)cc2/C=C(/C#N)C(=O)NC)cc1	1%[46.1 µM]	?	-3	2%	7%	?
COC(=O)C1=C(C)N(Cc2ccccc2)C(=NCc2ccco2)N[C@H]1c1ccc(Br)cc1	nt	-7%	nt	nt	nt	nt
O=Nc1ccc(NOC(=O)c2ccccc2)cc1	-3%[46.1 µM]	?	-6	10µM*	-9%	-4
O=C(CS(=O)(=O)c1ccccc1)c1ccc2c(c1)OCCO2	0%	7%	4	10µM*	1%	-1
CCOC(=O)c1cnc(Nc2nc3ccccc3o2)nc1C	10%	6%	-1	2µM*	2%	-4
COc1cc(OC)c(-c2c3cc(O)c(=O)cc-3oc3cc(O)c(O)cc23)cc1OC	-8%	?	-13	-12%	nt	104*
CC1(C)NC(=O)N(CC(O)CN(Cc2ccccc2)Cc2ccccc2)C1=O (stereo not given)	2%	-2%	-3	3%	5%	83*
COc1cc(C(=O)N=c2sc3c(C)ccc(OC)c3n2C)cc(OC)c1OC	6%	2%	5	nt	9%	8
CCN(CC)CCCC(C)NC(=O)c1ccc(Cc2nc3ccccc3[nH]2)cc1 (stereo not given)	nt	nt	nt	-1%	nt	nt
O=C(Nc1ccc2c(c1)CCC2)c1ccc(Br)o1	-1%	-6%	-8	-21%	8%	?
O=C(O)c1cc(/C=C/c2ccc(N3CCOCC3)cc2)nc2ccccc12	-6%	?	4	11µM*	10%	0
Cc1ccc(N=Cc2c(C)[nH]n(-c3nc4ccccc4[nH]3)c2=O)cc1	-3%[46.1 µM]	-8%	0	5µM*	?	0
O=C(Nc1nnc(C2CCCCC2)s1)c1ccc(Br)s1	4%	-3%	-7	3%	0%	80*
CC1(C)S[C@@H]2[C@H](C(=O)O)N=C(Cc3ccccc3)N2[C@H]1C(=O)O	nt	nt	nt	-4%[7.66 µM]	nt	nt
Cc1ccc(N2C(=O)c3ccccc3C2O)nc1 (stereo not given)	-3%[46.1 µM]	0%	-2	4.5µM*	8%	3
O=C(Nc1ccc(F)cc1)c1ccc2snnc2c1	-9%	18%	-18	nt	nt	82*
COc1ccc(/C=C/c2nc3ccccc3n2C)cc1	-1%	?	12	2.8µM*	17%	5
O=C(O)c1ccc(Cl)c(S(=O)(=O)Nc2ccccc2F)c1	nt	nt	nt	1%	nt	nt
O=C1c2cccnc2C(Nc2ccc(Br)cc2)N1Cc1cccs1 (stereo not given)	5%	-26%	-27	7%	-6%	84*
COc1ccc(Nc2ncnc3ccc(C)cc23)cc1	nt	2%	16	nt	nt	81*
Cc1cc(C)cc(NC(=O)/C=C/c2ccc([N+](=O)[O-])s2)c1	-1%[46.1 µM]	13%	-3	0%	-9%	3
O=C(O)CNC(=O)c1ccc([N+](=O)[O-])cc1	nt	nt	nt	nt	25%[21.7 µM]	nt
CCCN1C=CC(=C2C(=O)c3ccccc3C2=O)C=C1	-4%	?	13	4.5µM*	0%	2
COc1ccc(Br)cc1C1NC(c2ccc3c(c2)OCO3)=CC(c2cc(Cl)ccc2O)N1 (stereo not given)	nt	nt	15	nt	nt	5
COc1cccc(CNC(=S)Nc2cc(C)ccc2C)c1	-3%	-4%	-17	1%	9%	?
SMILES	TCR act	MBNL1-CUG inh	TRPV1 PAM	Luc counter	CBFb-RUNX1 inh	TRPV1 agonist
Nc1ncnc2c1ncn2[C@@H]1O[C@H](COP(=O)(O)OP(=O)(O)OC[C@H]2OC(O)[C@H](O)[C@@H]2O)[C@@H](O)[C@H]1O (stereo not given in full)	nt	nt	nt	nt	6%	nt
COc1nc(Nc2ccccc2F)nc(OC)n1	0%	1%	-3	nt	nt	2
Cc1ccc(N2CCN(C(=O)N3CCOCC3)CC2)c(C)c1	2%	6%	-8	-2%	4%	83*
CSc1ccc(/C=N/NC(=O)c2ccc(C)c(C)c2)cc1	-3%[46.1 µM]	-2%	-2	-6%	0%	82*
O=C(Nc1nc2ccccc2[nH]1)c1ccc(Cl)cc1	2%	2%	-7	nt	nt	16
CC(C)Cn1c(/C=C/c2ccccc2)nc2ccccc21	-5%[46.1 µM]	-1%	6	nt	?	?
N#CC(C#N)=C1C=C2C=C(N3CCCCCC3)CCC2CC1 (stereo not given)	-7%[46.1 µM]	?	-6	-1%	12%	93*
Nc1ncnc2c([C@@H]3O[C@@H](CO)[C@H](O)[C@@H]3O)nsc12	nt	nt	nt	-3%[7.66 µM]	nt	nt
O=C1C[C@H]2OCC=C3CN4CC[C@@]5(C(=O)O)[C@H](N1)C2[C@H]3C[C@H]45 (stereo not given in full)	nt	nt	nt	-2%[7.66 µM]	nt	nt
O=C1c2ccccc2C(=O)c2c(O)ccc(O)c21	nt	nt	nt	1%	?	nt
NCCNC(=S)S	nt	nt	nt	-2%[7.66 µM]	nt	nt
Cc1ccsc1/C=C1\CCc2ccccc2C1=O	-3%	15%	7	10µM*	-4%	6
O=c1c(O)cc(C2Oc3cc(O)cc(O)c3CC2O)cc2c(C3Oc4cc(O)cc(O)c4CC3O)cc(O)c(O)c12 (stereo not given)	nt	nt	nt	-11%	nt	nt
Cc1ccc(-c2nnc(Nc3ccccc3)o2)cc1	nt	5%	-9	13µM*	2%	?
CCOC(=O)[C@H]1[C@H]2COc3ccc(C)cc3[C@@H]2N2C(=O)c3ccc(F)cc3NC(=O)[C@@]12C	-5%	nt	20	nt	nt	85*
COc1cc(/C=N\NC(=O)C2COc3ccccc3O2)cc(OC)c1O (stereo not given)	-9%	?	2	nt	8%	88*
O=Nc1ccc(Nc2ccccc2)cc1	nt	nt	nt	nt	-10%[21.7 µM]	nt
CCCSc1ccc(-c2nn(-c3ccccc3)cc2/C=C(/C#N)C(=O)N2CCOCC2)cc1	-2%[46.1 µM]	nt	22	-2%	-8%	101*
NS(=O)(=O)c1cc2c(cc1Cl)=NC(CCC(=O)O)=NS=2(=O)O	nt	nt	nt	-4%[7.66 µM]	nt	nt
O=C(O)[C@@H]1[C@@H](C(=O)NCc2ccccn2)[C@@H]2C=C[C@@H]1O2	nt	nt	nt	-2%[7.66 µM]	nt	nt
COc1ccc(CNC(=O)CN2CCN(c3cccc(C)c3C)CC2)cc1	0%	-4%	-5	nt	nt	80*
CC1NC(=O)NC1CCCCCC(=O)Nc1ccc(F)c(Cl)c1 (stereo not given)	6%	nt	2	2%	nt	3
NS(=O)(=O)c1ccc(NC(=O)c2ccc3c(c2)CCCC3)cc1	-1%	13%	-5	nt	nt	92*
CCc1cccc(NC(=O)CCCCCC2NC(=O)NC2C)c1 (stereo not given)	-2%	0.1µM*	-7	2%	nt	21

Compound activity: PubChem BioAssay, National Center for Advancing Translational Sciences (NCATS)
